Reference: PubChem BioAssay (NCI)
Compounds without any hit were thinned out: in the full panel of roughly 83,000, 20% have a hit.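 Cell lines were cultured in 96-well plates, exposed to a single compound concentration, and assessed for percent growth 48 hours later.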 A number with no mark means an inactive call. Activity calls are given as the source filed them. The calls were made as follows: active = growth percent below 10; inactive = the rest.

Legend:
Experiment in all cases: NCI-60 one-dose screen, 48 h (100 = growth as untreated, 0 = no growth, -100 = all killed)
K-562 leukemia = conditions: 10 µM unless noted
MALME-3M melanoma = conditions: 10 µM unless noted
MDA-MB-231 breast = conditions: 10 µM unless noted
RXF 393 renal = conditions: 10 µM unless noted
SF-268 CNS = conditions: 10 µM unless noted
SF-295 CNS = conditions: 10 µM unless noted
SF-539 CNS = conditions: 10 µM unless noted
UACC-257 melanoma = conditions: 10 µM unless noted
M14 melanoma = conditions: 10 µM unless noted
HCT-15 colon = conditions: 10 µM unless noted
HT29 colon = conditions: 10 µM unless noted
SNB-75 CNS = conditions: 10 µM unless noted
SNB-19 CNS = conditions: 10 µM unless noted
U251 CNS = conditions: 10 µM unless noted
PC-3 prostate = conditions: 10 µM unless noted
UACC-62 melanoma = conditions: 10 µM unless noted
SK-MEL-28 melanoma = conditions: 10 µM
SK-MEL-2 melanoma = conditions: 10 µM unless noted
LOX IMVI melanoma = conditions: 10 µM unless noted
SK-MEL-5 melanoma = conditions: 10 µM unless noted

| Compound | growth (K-562 leukemia) | growth (MALME-3M melanoma) | growth (MDA-MB-231 breast) | growth (RXF 393 renal) | growth (SF-268 CNS) | growth (SF-295 CNS) | growth (SF-539 CNS) | growth (UACC-257 melanoma) | growth (M14 melanoma) | growth (HCT-15 colon) | growth (HT29 colon) | growth (SNB-75 CNS) | growth (SNB-19 CNS) | growth (U251 CNS) | growth (PC-3 prostate) | growth (UACC-62 melanoma) | growth (SK-MEL-28 melanoma) | growth (SK-MEL-2 melanoma) | growth (LOX IMVI melanoma) | growth (SK-MEL-5 melanoma) |
| --- | --- | --- | --- | --- | --- | --- | --- | --- | --- | --- | --- | --- | --- | --- | --- | --- | --- | --- | --- | --- |
| O=c1oc2ccc(I)cc2c(=O)n1-c1ccc(I)cc1F | 5.58% (active) | -27.7% (active) | -9.68% (active) | -3.51% (active) | 8.4% (active) | -56.6% (active) | 2.15% (active) | -20.3% (active) | -2.96% (active) | 2% (active) | 28.3% | -22.6% (active) | 21.2% | 1.81% (active) | 3.97% (active) | -28.6% (active) | -4.19% (active) | -29.7% (active) | – | – |
| COc1ccc(-c2nnc(COc3ccc(C(=O)/C=C/c4ccco4)cc3)o2)cc1 | 15.3% | 125% | 90% | 65% | 58.1% | -2.9% (active) | 55.9% | 105% | 98.8% | 68.3% | 20.3% | 60.1% | 78.1% | – | 86.2% | 85.9% | 90.9% | 132% | -30.5% (active) | – |
| COC(=O)[C@@H]1CCCN1C(=O)[C@H]1CCCN1C(=O)[C@@H](Cc1c[nH]c2ccccc12)NC(=S)Nc1cc(C(F)(F)F)cc(C(F)(F)F)c1 | 27.6% | 71.1% | 25.4% | 48.5% | 38% | -52.2% (active) | 62% | 69.5% | 39.8% | 43.5% | 33% | 46.6% | 37.6% | – | 32.4% | 48.5% | 55.7% | 55.3% | 38.8% | – |
| COC(=O)C1=Nc2ccc(F)cc2/C1=C/c1sc(=S)[nH]c1O | 8.26% (active) | 60.8% | 16.8% | 30.4% | 13.1% | 13.8% | -26.6% (active) | 45.9% | 2.31% (active) | 10.7% | 8.16% (active) | 11.6% | 30.4% | 8.56% (active) | – | 53.6% | 59.4% | 39.5% | 13% | -41% (active) |
| O=C(Nc1ccc(I)cc1F)c1cc(Br)ccc1O | 8.5% (active) | -27.4% (active) | -21.2% (active) | 2.4% (active) | 7.21% (active) | -64.9% (active) | 0.872% (active) | -18.2% (active) | -10.4% (active) | 0.459% (active) | 30.4% | -26.1% (active) | 19% | -14.5% (active) | 7.44% (active) | – | – | -26.5% (active) | 6.07% (active) | – |
| O=c1c(-c2nc3ccccc3[nH]2)cc2ccccc2n1Cc1cn(Cc2ccccc2Cl)nn1 | 30.7% | 5.45% (active) | -21% (active) | 13.1% | 45.2% | 32.9% | 4.13% (active) | 56.8% | 38.4% | 19.7% | 0.454% (active) | -41.2% (active) | – | 37.9% | 36.6% | 22.1% | 1.94% (active) | 94.1% | 12.8% | 0.0348% (active) |
| O=c1oc2ccc(I)cc2c(=O)n1-c1ccc(Br)cc1F | 7.02% (active) | -26.7% (active) | -21.2% (active) | 3.07% (active) | 9.55% (active) | -58.1% (active) | 4.36% (active) | -13.6% (active) | -0.737% (active) | -7.61% (active) | 50% | -18.9% (active) | 18.2% | 0.297% (active) | 1.7% (active) | – | 2.3% (active) | -27.7% (active) | 11.2% | – |
| CCOC(=O)C(CC(=O)O)=C(C(=O)OCC)C(=O)OCC | 106% | 121% | 123% | 102% | 107% | 100% | 102% | 100% | 115% | 96.8% | 134% | 91.8% | 109% | – | 112% | 113% | 101% | 128% | 106% | – |
| COc1ccc(Cn2cc(Cn3c(=O)c(-c4nc5ccccc5[nH]4)cc4ccccc43)nn2)c(OC)c1OC | 9.91% (active) | 24.6% | 1.9% (active) | -28.4% (active) | 2.39% (active) | 1.99% (active) | -28.6% (active) | 46.9% | -50.3% (active) | 11.1% | 4.85% (active) | -74% (active) | – | 12.7% | 17% | 23.2% | 50.1% | 28% | 18.9% | 5.92% (active) |
| O=c1oc2ccc(F)cc2c(=O)n1-c1ccc(Br)cc1F | 6.75% (active) | -23% (active) | -22% (active) | -0.594% (active) | 11.2% | -50.6% (active) | 2.6% (active) | -17.4% (active) | -2.25% (active) | 2.89% (active) | 32.6% | -15.7% (active) | 17.1% | 2.06% (active) | -2.97% (active) | -6.65% (active) | 11.1% | -30.2% (active) | 13.5% | – |
| COc1ccc(Br)c(/C=C2\SC(=Nc3ccc(O)cc3)NC2=O)c1 | 84.4% | 89.6% | 108% | 83.7% | 74% | 98.3% | 85.4% | 102% | 97.8% | 79.3% | 113% | 72.2% | 85.5% | 86.6% | – | – | 101% | 96.2% | 91.2% | 90.3% |
| CN(C)/C=C1\SC(=Nc2ccc(Cl)cc2)NC1=O | 101% | 103% | 92.7% | 100% | 101% | 101% | 96% | 101% | 109% | 103% | 110% | 96.4% | 102% | 99.7% | – | 95.2% | – | 104% | 101% | 97% |
| Cc1ccc(Cc2cnc(NC(=O)CN3C(=O)/C(=C\c4ccccc4)SC3=S)s2)cc1 | 101% | 104% | 108% | 113% | 101% | 101% | 100% | 107% | 107% | 103% | 114% | 94.4% | 99.7% | 94.8% | – | 98.4% | 106% | 106% | 98.6% | 102% |
| CCn1c(Cc2ccccc2Nc2c(Cl)cccc2Cl)nnc1SCC(=O)NN1C(=O)/C(=C/c2cccc(OC)c2OC)SC1=S | 89.7% | 97.1% | 102% | 112% | 96.1% | 95% | 101% | 101% | 103% | 99.8% | 113% | 87.3% | 91.2% | 90.1% | – | 96.6% | 104% | 96.7% | 92% | 97.1% |
| Cc1nc2ccccc2c(/C=C/c2ccc(F)cc2)c1C(N)=O | 95.8% | 105% | 92% | 106% | 96.4% | 102% | 102% | 99.9% | 103% | 108% | 115% | 85.4% | – | 98.1% | 89.1% | 96.1% | 117% | 105% | 96.4% | 95.9% |
| O=C(Nc1ccc(Cl)cc1F)c1cc(I)ccc1O | 14.9% | -1.76% (active) | 52.8% | 14.8% | 17.1% | 48.4% | 16.4% | 21.9% | 27.9% | 25.4% | 103% | 16.5% | 18.9% | 9.91% (active) | 44% | -1.26% (active) | 18.5% | -19.3% (active) | 19% | – |
| O=c1c2cc(F)ccc2sc2c(NCCCNCCO)nc3ccc(Cl)cc3c12 | -25.8% (active) | 106% | 22.5% | 61.1% | 47.9% | 91.3% | 84.8% | 97.9% | 33.4% | 51.2% | -48.6% (active) | 46.1% | 76.5% | 33% | 50.7% | 91.6% | 99.9% | 105% | 14.6% | – |
